Rows were chosen to be rich in hits. Some 3.5% of all compounds tested hit in one or more screens of this group.
TEAD-YAP inh: TEAD-YAP interaction inhibition; HEK-TIYL cells, TEAD-Gal4/YAP UAS-luciferase luminescence; inhibition, % at 9.12 µM; 640,000 tested, 1.4% active; in the data active = inhibition above about 32%;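 note: 0% = median of test compound wells and 100% = reference inhibitor wells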
MITF inh: inhibitors of human MITF; AlphaScreen MITF homodimerization, bead proximity signal; inhibition, % at 2.6 µM; 650,000 tested, 0.91% active; in the data active = inhibition above about 50%;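 note: 0% = vehicle wells with protein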
GPR151 activ: activates the human receptor GPR151; 650,000 tested, 1% active; AID 1508602; PathHunter beta-arrestin GPR151 cells, luminescence; activation, % at 11.2 µM; in the data active = activation above about 4.9%;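 note: 0% = median of compound wells and 100% = cells with positive control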
FBW7 act: activators of human E3 ligase FBW7; Q969H0; AlphaScreen FBW7–phospho-cyclin E peptide binding, activator screen; normalized activity (activation), % at 26.1 µM; 650,000 tested, 0.13% active; in the data active = normalized activity above about 1.9%;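 note: purified mutant Fbw7 with reduced substrate affinity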
Target sequence (Q969H0 whole entry, looked up): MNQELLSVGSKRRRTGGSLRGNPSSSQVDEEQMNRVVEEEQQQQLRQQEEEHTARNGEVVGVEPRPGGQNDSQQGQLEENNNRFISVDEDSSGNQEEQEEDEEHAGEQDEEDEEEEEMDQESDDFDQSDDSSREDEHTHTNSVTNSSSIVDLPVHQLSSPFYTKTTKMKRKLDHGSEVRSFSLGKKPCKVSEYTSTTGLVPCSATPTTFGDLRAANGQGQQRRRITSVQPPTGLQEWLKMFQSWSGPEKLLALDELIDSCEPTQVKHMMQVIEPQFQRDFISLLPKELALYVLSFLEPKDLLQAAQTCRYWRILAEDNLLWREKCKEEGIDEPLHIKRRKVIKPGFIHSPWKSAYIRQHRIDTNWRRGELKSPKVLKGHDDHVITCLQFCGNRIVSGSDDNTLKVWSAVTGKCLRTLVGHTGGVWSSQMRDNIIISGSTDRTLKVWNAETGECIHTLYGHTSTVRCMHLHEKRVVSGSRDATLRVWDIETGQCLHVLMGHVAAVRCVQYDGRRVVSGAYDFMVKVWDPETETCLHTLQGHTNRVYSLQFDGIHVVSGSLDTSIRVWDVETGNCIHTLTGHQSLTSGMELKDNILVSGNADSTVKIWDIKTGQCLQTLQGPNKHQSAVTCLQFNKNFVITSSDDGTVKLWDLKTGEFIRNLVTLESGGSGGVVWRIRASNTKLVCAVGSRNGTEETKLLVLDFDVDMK
* marks the source's active call; other numbers are inactive results; . = no result given.

SMILES	TEAD-YAP inh	MITF inh	GPR151 activ	FBW7 act
O=C(Nc1ccccc1N1CCCC1)c1ccc(Cl)c([N+](=O)[O-])c1	13	19	2	0
COCCN1C(=S)NC2c3ccccc3OC13CCCC23 (stereo unspecified)	36*	4	0	0
CN(CCc1ccccn1)Cc1cc2c(cc1[N+](=O)[O-])OCO2	-9	8	1	0
CC1=NN(C(=O)c2ccccc2)C(O)(C(C)(C)C)C1 (stereo unspecified)	-43	4	-3	0
COc1ccccc1NC(=O)CN(c1cc(Cl)ccc1C)S(C)(=O)=O	3	10	1	0
COc1ccccc1-n1c(=O)[nH]c2c(C(N)=O)nc(-c3cccc(O)c3)nc21	34*	18	-2	0
CC(=O)N1CCc2cc(C(O)CN(C)Cc3ccccc3)ccc21 (stereo unspecified)	-3	15	0	0
COc1ccc(CN2CCN(C3CCCC3)CC2)cc1OC	9	47	-1	0
COc1ccc(NC(=O)/C(C#N)=C/c2ccc(-c3ccccc3C(=O)O)o2)cc1	-5	-9	-1	0
O=C(Nc1ccc(C23CC4CC(CC(C4)C2)C3)cc1)c1cccc(Cl)c1	60*	8	0	0
CC(C)c1ccc(-c2cc(C(=O)O)c3ccccc3n2)cc1	74*	9	-5	0
Cc1ccc(C(=O)c2sc3nc4c(cc3c2N)CCC4)c(C)c1	-21	8	0	2.0*
CCOC(=O)COc1ccc(S(=O)(=O)NCc2ccc(Cl)cc2Cl)cc1	1	-19	1	0
CCOC(=O)c1c(N)sc(C(=O)Nc2ccccc2F)c1C	48*	-8	-6	0
CNC(=O)c1ccccc1Nc1cc(Nc2ccc(-c3cncnc3)cc2)ncc1C(F)(F)F	32*	8	1	0
Cc1ccn2cc(-c3ccc(O)c(O)c3)nc2c1	64*	21	-7	0
CCOC(=O)c1[nH]c(C)c(C(=O)c2ccccc2Cl)c1C	22	9	1	0
O=c1c(O[C@@H]2O[C@H](CO)[C@@H](O)[C@H](O)[C@H]2O)c(-c2ccc(O)c(O)c2)oc2cc(O)cc(O)c12	-2	61*	1	0
CCCc1ccc(-c2ccc(OC(=O)C3CCCCC3)cc2)nc1	73*	0	-2	0
COc1ccc(CNC(=O)Cc2ccc(-n3cccc3)cc2)cc1	45*	16	-1	0
N#CCCn1ncn(-c2ccccn2)c1=S	-15	21	-2	0
COc1cc2c(cc1OC)/C(=C/C(=O)Nc1ccccc1C)NC(C)(C)C2	-15	10	1	0
COC(=O)c1cn(NC(=O)c2cc([N+](=O)[O-])ccc2F)c(=O)c2ccccc12	87*	-8	0	0
O=C(Nc1ccc(O)cc1C(=O)O)c1cccc([N+](=O)[O-])c1	0	53*	-6	-1
O=C(CN1CCOCC1)NNc1nc(-c2ccccc2)c2cc(Cl)ccc2n1	19	3	1	0
SMILES	TEAD-YAP inh	MITF inh	GPR151 activ	FBW7 act
Cc1ccc(C(=O)/C=C/Nc2ccc(O)cc2C)cc1	40*	11	-1	0
O=C(Nc1nc2c(s1)CCCC2)c1ccc(Cc2ccccc2)cc1	-40	8	1	1
CN(C)CCCSC(=N)N	.	11	0	0
O=C(Oc1ccccc1NC1=NS(=O)(=O)c2ccccc21)c1ccccc1Cl	60*	13	2	0
COc1ccc(/C=C2\SC(=O)NC2=Nc2ccccc2)c(OC)c1	47*	13	2	0
O=C(COc1ccc(Cl)cc1Cl)Nc1ccc(O)cc1	32*	-3	1	0
O=C1OC2(CCCCC2)OC(=O)C1=Cc1ccc(Br)o1	-4	74*	-1	0
O=C(O)C1Nc2c(C(=O)N3CCOCC3)cccc2C2C=CCC12 (stereo unspecified)	0	58*	1	-1
COc1ccc(C[C@@H](N)c2nc3ccc(-c4cn[nH]c4)cc3c(=O)[nH]2)cc1	53*	24	0	0
COc1ccccc1OCC(=O)Nc1ccccc1C(=O)O	-57	-7	-4	0
O=C(O)c1c(O)c2ccccc2[nH]c1=O	3	9	-1	0
CN(C)CC(C)(O)c1ccc2c(c1)CN(C(=O)CCCc1cccs1)CCO2 (stereo unspecified)	-3	14	2	0
O=C(Nc1nccs1)c1cc2c(s1)CCCC2	65*	0	-10	0
O=C(/C=C/Nc1ccccc1I)c1ccccn1	80*	9	-5	0
O=C(c1cc(Cl)ccc1[N+](=O)[O-])n1cnc2ccccc21	9	15	-1	1
Cc1ccc(S(=O)(=O)Nc2ccccc2C(=O)Nc2nc3c(C)cccc3s2)cc1	46*	-18	0	0
COC(=O)c1ccc(/C=N/NC(=O)c2cc3ccccc3cc2O)cc1	21	15	-2	1
O=C(O)c1ccc(NCc2ccc(Cl)cc2)c([N+](=O)[O-])c1	38*	2	-1	0
COCCNC(=O)CCC1CCN(C(=O)C#Cc2ccccc2)CC1	38*	2	2	0
COc1ccccc1CNS(=O)(=O)c1ccc(Oc2ccc(S(=O)(=O)NCc3ccccc3OC)cc2)cc1	43*	0	0	0
COc1ccc(/C=C/c2nc3ccccc3[nH]2)cc1	88*	1	-6	0
CC(=O)Nc1cccc(NC(=O)c2cc([N+](=O)[O-])ccc2Cl)c1	18	14	0	1
CC(=O)c1ccc(NC(=O)N2CCN(Cc3ccc(C)cc3)CC2)cc1	-9	0	1	0
OCCNc1nc(-c2csc3ccccc23)nc2c1ncn2-c1ccsc1	44*	7	0	0
CCCCSc1c(C(=O)NC)ccc2c1C(=O)c1ccccc1C2=O	-2	-6	0	0
SMILES	TEAD-YAP inh	MITF inh	GPR151 activ	FBW7 act
CCOC(=O)c1ccc(NC(=O)c2sc(N)c(C(=O)OCC)c2C)cc1	61*	-4	2	0
c1cncc(Nc2nc(Nc3ccc(N4CCOCC4)cc3)c3ncn(C4CCCCC4)c3n2)c1	37*	9	0	0
COc1ccc2[nH]c(C)c(CCNC(=O)c3ccc(F)cc3)c2c1	-9	1	-1	0
COc1ccc(C2=NN(C(=O)CSc3nnc(CNC(=O)c4cccs4)n3-c3ccccc3)C(c3ccc(C)cc3)C2)cc1 (stereo unspecified)	-13	-2	0	0
COc1cc2nc(C)n(C(=S)S)c2cc1OC	56*	14	0	0
COc1ccc(OC)c(C=Nc2ccc(I)cc2)c1	5	-3	2	0
N#CCC(=O)N/N=C/c1cn(CC(=O)Nc2ccc(F)cc2)c2ccccc12	11	1	2	0
COc1ccccc1-n1c(C)cc(/C=C2/C(=N)N3C=CSC3=NC2=O)c1C	94*	7	0	0
CCNc1ncc(C)c(NCCCN2CCCC2=O)n1	4	3	-2	0

High-throughput results as filed in PubChem BioAssay.
